Results published in PubChem BioAssay AID1903 (Southern Research Specialized Biocontainment Screening …, 2009).
About 1,200 (0.39%) of roughly 310,000 compounds were called active. Only a sample is shown. Results with a measured potency or affinity are listed apart. A number with no mark means an inactive call. No rule for the calls is given here.

The compounds below were run against Large T antigen (Simian virus 40) (UniProt P03070) (assay: TAg ATPase/helicase activity blockers – biochemical (AID 1903)). Details: SV40 large T antigen ATPase/helicase inhibition assay; at 20 µM; active compounds read high.
Sequence of Large T antigen (Simian virus 40) (P03070 whole entry, looked up): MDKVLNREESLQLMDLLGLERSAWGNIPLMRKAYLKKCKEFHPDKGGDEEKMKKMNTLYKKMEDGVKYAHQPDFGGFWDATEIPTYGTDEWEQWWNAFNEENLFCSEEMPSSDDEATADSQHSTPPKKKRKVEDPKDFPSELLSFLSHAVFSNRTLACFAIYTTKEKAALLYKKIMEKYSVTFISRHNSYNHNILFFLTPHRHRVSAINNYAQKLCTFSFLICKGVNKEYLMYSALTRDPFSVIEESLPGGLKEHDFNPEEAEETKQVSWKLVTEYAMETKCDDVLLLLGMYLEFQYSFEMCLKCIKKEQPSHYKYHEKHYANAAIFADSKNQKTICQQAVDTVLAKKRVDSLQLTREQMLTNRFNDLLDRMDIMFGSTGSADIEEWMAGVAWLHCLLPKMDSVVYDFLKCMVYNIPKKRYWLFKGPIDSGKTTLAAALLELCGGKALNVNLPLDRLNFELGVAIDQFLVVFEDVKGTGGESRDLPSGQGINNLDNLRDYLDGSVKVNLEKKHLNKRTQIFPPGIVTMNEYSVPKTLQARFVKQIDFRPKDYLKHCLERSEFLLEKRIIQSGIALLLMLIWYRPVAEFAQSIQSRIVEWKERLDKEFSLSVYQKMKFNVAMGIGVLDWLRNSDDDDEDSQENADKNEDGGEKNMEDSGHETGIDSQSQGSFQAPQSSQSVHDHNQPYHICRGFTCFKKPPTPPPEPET
With `O=C(Oc1cccc(Cl)c1)N1CCOCC1` the inhibition was 7.93%.
`NS(=O)(=O)c1ccc(NC(=O)COC(=O)c2cccc(S(=O)(=O)N3CCCC3)c2)cc1` gave an inhibition of 11.7%.
In the case of `Cc1c(NC(=O)c2cccc(-c3cc4ccccc4oc3=O)c2)cccc1-c1nc2ncccc2o1`, the inhibition is reported as -0.4%.
Compound `CCCCNc1nnc(Cc2ccc(Cl)cc2)c(=O)[nH]1` has an inhibition of 9.41%.
`O=C(CCCn1cncn1)N1CCCC(Nc2ccc(F)cc2)C1` (stereo not drawn) was tested, and the inhibition was 5.07%.
Work on `COc1ccc(NC2CCCN(C(=O)CSc3ccncc3)C2)cc1` (stereo not drawn) yielded an inhibition of 31.4%.
Work on `COc1ccc(NC2CCCN(C(=O)CCCn3cncn3)C2)cc1OC` (stereo not drawn) yielded an inhibition of 33.9%.
`COc1ccc(NC2CCCN(C(=O)CCN3CCCO3)C2)cc1` (stereo not drawn) was tested, and the inhibition was 23%.
With `O=C(CSc1ccccc1)N1CCCC(Nc2ccccc2)C1` (stereo not drawn) the inhibition was 7.87%.
`COc1ccc(NC2CCCN(C(=O)CCN3Cc4ccccc4C3=O)C2)cc1` (stereo not drawn) gave an inhibition of 34.5%.
`COc1ccc(S(=O)(=O)Nc2cc(C(=O)NC3CCCCCC3)ccc2N2CCOCC2)cc1` was tested, and the inhibition was 3.07%.
`CCc1nn(CC(=O)NCCCN2CCCC2=O)c(=O)c2cc3sccc3n12` was tested, and the inhibition was -4.15%.
`Cc1ccc(NS(=O)(=O)c2c(C)[nH]c(C)c2C(=O)N2CCCCC2)c(Cl)c1` was tested, and the inhibition was -2.05%.
Work on `CCOC(=O)c1ccc(NC(=O)C(=O)NCc2ccccn2)cc1` yielded an inhibition of -2.35%.
In the case of `CC(C)(CC(=O)O)CC(=O)Nc1ccc2c(c1)ncn2CCc1ccccc1`, the inhibition is reported as 5.95%.
In the case of `O=C1NC(=O)/C(=C\c2ccc(Cl)nc2)S1`, the inhibition is reported as 8.29%.
Work on `Cc1c(N=C2NC(=O)/C(=C/c3cccc([N+](=O)[O-])c3)S2)c(=O)n(-c2ccccc2)n1C` yielded an inhibition of 4.3%.
`NC1=NC(=O)S/C1=C\c1ccc(F)cc1` showed an inhibition of 8.64%.
`CC(C)(C)c1ccc(/C=C2\SC(=O)N=C2N)cc1` showed an inhibition of 5.32%.
Work on `CCOc1cc(/C=C2\SC(N)=NC2=O)ccc1O` yielded an inhibition of 34.2%.
`COc1ccc(/C=C2\SC(=O)N=C2N)cc1OC` gave an inhibition of 8.84%.
`Cc1c(N=C2C(=O)Nc3ccccc32)c(=O)n(-c2ccccc2)n1C` gave an inhibition of 1.2%.
`COc1ccc(/C=C2/SC(=O)NC2=O)cc1` was tested, and the inhibition was 12.9%.
`CCN(CC)CCSc1nc(O)c(C(C)C)c(=O)[nH]1` showed an inhibition of 14.1%.
Compound `COC(=O)[C@@H](Cc1c[nH]c2ccccc12)NC(=O)c1cc(=O)[nH]c2ccccc12` has an inhibition of 2.68%.
With `CCOc1cc(S(=O)(=O)NC2CCCC2)ccc1Cl` the inhibition was 2.79%.
`O=C(NCc1cccs1)C(=O)c1c[nH]c2ccccc12` was tested, and the inhibition was -25.6%.
`Cc1occc1-c1nnc(SCC(=O)N2CCOCC2)o1` gave an inhibition of 1.14%.
With `O=S(=O)(Nc1nc2c(s1)CCCC2)c1ccc(Br)cc1` the inhibition was -1.56%.
For `COc1ccc(/C=C(\NC(=O)c2ccccc2)C(=O)OCC2CCCN3CCCCC23)cc1OC` (stereo not drawn), the inhibition was -3.64%.
`COc1ccc(/C=C/C(=O)OCC(=O)Nc2cc(S(=O)(=O)N(C)C)ccc2Cl)cc1` gave an inhibition of 3.97%.
Compound `COc1cccc(NC(=O)c2ccc(N3C(=O)C4CC=C(C)CC4C3=O)cc2)c1` (stereo not drawn) has an inhibition of 7.31%.
In the case of `Cc1cccc(S(=O)(=O)Nc2nc3ccccc3nc2Nc2ccc3c(c2)OCO3)c1`, the inhibition is reported as 17.6%.
Work on `Cc1nc2ccc(Br)cc2c2c1CC(CBr)O2` (stereo not drawn) yielded an inhibition of 10.6%.
For `O=C(O)c1cccc(Nc2c3ccccc3nc3ccccc23)c1`, the inhibition was -9.05%.
`Cc1ccc(O)c(Nc2c3ccccc3nc3ccccc23)c1` showed an inhibition of 12.6%.
Work on `CCCCNC(=O)OCCNC(=O)NC` yielded an inhibition of 7.67%.
With `COc1ccc(N2CCN(C(=S)Nc3cc(C)ccc3C)CC2)cc1` the inhibition was 3.41%.
With `COc1ccc(NC(=S)NCC2CCN(c3ccc(OC)cc3)C2)cc1` (stereo not drawn) the inhibition was 36.1%.
`COc1ccc(N2CCC(CNC(=S)Nc3cccc(C)c3)C2)cc1` (stereo not drawn) showed an inhibition of 21.4%.
`COc1ccc(N2CCC(CNC(=S)Nc3cc(C)cc(C)c3)C2)cc1` (stereo not drawn) was tested, and the inhibition was 28.6%.
`COc1ccc(N2CCN(CC(=O)Nc3c(C)cc(C)cc3C)CC2)cc1` gave an inhibition of 24%.
`COc1ccc(N2CCC(CNC(=S)Nc3cc(C)ccc3C)C2)cc1` (stereo not drawn) was tested, and the inhibition was 36.6%.
In the case of `Nc1nnnn1CC(=O)N/N=C/C=C/c1ccccc1`, the inhibition is reported as 13.8%.
With `CC(C)N=C(Nc1ccccc1)c1cccnc1` the inhibition was -1.87%.
With `Cc1snc(SCc2ccc(F)cc2)c1C#N` the inhibition was 10.8%.
Work on `COc1ccc(NC(=O)c2ccc(-n3cnnn3)cc2)c([N+](=O)[O-])c1` yielded an inhibition of -1.81%.
In the case of `O=C1CSC(=S)N1c1cccc(Br)c1`, the inhibition is reported as 9.66%.
In the case of `O=C1c2c([N+](=O)[O-])cc([N+](=O)[O-])cc2S(=O)N1Cc1ccccc1` (stereo not drawn), the inhibition is reported as 11.3%.
`O=c1c2c([N+](=O)[O-])cc([N+](=O)[O-])cc2nc2ccccn12` was tested, and the inhibition was 9.53%.
In the case of `CC1CCCC(C)N1C(=O)COC(=O)c1ccc2c(c1)OCO2` (stereo not drawn), the inhibition is reported as -2.3%.
`Cc1ccc(S(=O)(=O)N2CCN(C(=O)COC(=O)CCOc3cc(C)ccc3C)CC2)cc1` gave an inhibition of 7.19%.
`COc1ccccc1OCC(=O)N1CCNC1=O` showed an inhibition of 12%.
For `O=C1NC(=S)N/C1=C/c1ccc2c(c1)OCO2`, the inhibition was 11.6%.
`O=Cc1ccc2c(c1)CCN2Cc1ccccc1` was tested, and the inhibition was 3.42%.
Compound `CC(=O)c1c(C)oc2ccc(NS(=O)(=O)c3ccc(O)c(C(=O)O)c3)cc12` has an inhibition of 20.5%.
Work on `O=C(O)c1cccc(S(=O)(=O)Nc2ccc3[nH]c(=O)[nH]c3c2)c1` yielded an inhibition of -8.06%.
In the case of `O=C(O)c1cccc(S(=O)(=O)Nc2ccc3c(c2)OCO3)c1`, the inhibition is reported as 15.8%.
Compound `O=C(O)c1cc(NS(=O)(=O)c2ccc3ccccc3c2)ccc1O` has an inhibition of 25.9%.
`C=CCN(c1ccccc1)S(=O)(=O)c1cccc(C(=O)NNC(=O)c2ccccc2O)c1` showed an inhibition of 7.21%.
With `CC(C)c1nc(SCC(=O)Nc2ccc3c(c2)OCCO3)c2c(=O)n(C)c(=O)n(C)c2n1` the inhibition was 3.08%.
In the case of `Cc1c(NC(=O)/C(C#N)=C/c2ccc(-c3cc(Cl)ccc3Cl)o2)c(=O)n(-c2ccccc2)n1C`, the inhibition is reported as 0.645%.
`C/C(=N\Nc1nc(N)cc(Cl)n1)c1ccc(F)cc1` showed an inhibition of 1.42%.
Compound `CSc1cccc(CNC(=O)C2CCC(=O)N(CCc3ccccn3)C2)c1` (stereo not drawn) has an inhibition of 25.2%.
`Cc1ccc(-c2ccc(=O)n(CC(=O)NCCN3C(C)CCCC3C)n2)cc1` (stereo not drawn) showed an inhibition of 0.56%.
For `COc1ccccc1N(CC(=O)NCc1ccccc1C)S(=O)(=O)c1ccc(C)cc1`, the inhibition was 2.07%.
`O=C1Nc2ccccc2Nc2ncccc21` was tested, and the inhibition was -0.98%.
`Cc1ccc2c(c1)/C(=C/c1ccco1)C(=O)N2` gave an inhibition of -3.2%.
For `COc1cc(C)c2c(c1C=O)Oc1c(c(C)c(O)c3c1C(O)OC3=O)OC2=O` (stereo not drawn), the inhibition was 20%.
For `COc1cc(C(=O)O)c2c(c1C)OC(=O)c1c(C)cc(O)c(C=O)c1O2`, the inhibition was 5.23%.
Work on `Cc1ccccc1NC(=O)NC1(C(=O)N2CCN(C)CC2)CCCCC1` yielded an inhibition of 8.19%.
With `COc1cc(OC)cc(C(=O)N/N=C/c2ccc(OC)c(COc3ccc(F)cc3)c2)c1` the inhibition was -6.49%.
For `Cc1ccc(-c2nnc(Nc3cccc(O)c3)c3ccccc23)cc1S(=O)(=O)NCCO`, the inhibition was 34.4%.
`CC(=O)Nc1ccc(Nc2nnc(-c3ccc(C)c(S(=O)(=O)NCCO)c3)c3ccccc23)cc1` was tested, and the inhibition was 10.9%.
In the case of `Cc1cnc(NCCc2ccccc2)s1`, the inhibition is reported as 7.89%.
In the case of `O=C(CSc1nncc2ccccc12)Nc1cccc(C(=O)O)c1`, the inhibition is reported as 27.1%.
Compound `CN(CC(=O)Nc1ccc(F)cc1)C(=O)COc1ccc([N+](=O)[O-])cc1Cl` has an inhibition of 0.38%.
With `C[C@@H]1O[C@@H](O[C@H]2[C@H](Oc3cc(O)c4c(c3)OC(c3ccc(O)cc3)CC4=O)O[C@H](CO)[C@@H](O)[C@@H]2O)[C@H](O)[C@H](O)[C@H]1O` (stereo partly drawn) the inhibition was 34%.
`C[C@@H]1O[C@@H](O[C@H]2[C@H](Oc3cc(O)c4c(c3)O[C@H](c3ccc(O)cc3)CC4=O)O[C@H](CO)[C@@H](O)[C@@H]2O)[C@H](O)[C@H](O)[C@H]1O` was tested, and the inhibition was 25.7%.
`CC(C)Oc1ccc(CN2CCCC(CO)(Cc3ccc(F)cc3)C2)cc1` (stereo not drawn) showed an inhibition of 6.25%.
`Cc1nn(-c2ccccc2)c2sc(C(=O)NCCN3CCOCC3)cc12` gave an inhibition of 16.1%.
`O=C1NN(c2cccc(Br)c2)C(=O)/C1=C\c1ccccc1` showed an inhibition of 26.7%.
Compound `O=C1NN(c2cccc(Br)c2)C(=O)/C1=C\c1ccc(N2CCOCC2)cc1` has an inhibition of 8.36%.
`O=C(NCc1ccccc1)C1CC(=O)N(c2ccc(OCC(=O)N3CCCC3)cc2)C1` (stereo not drawn) showed an inhibition of 5.81%.
Work on `COc1ccccc1N(CC(=O)NCc1ccco1)S(C)(=O)=O` yielded an inhibition of 15.8%.
Work on `O=C(O)c1ccccc1Nc1cc(Cl)c2nonc2c1[N+](=O)[O-]` yielded an inhibition of 33.3%.
Work on `CN(C)c1cc(Nc2cccc(O)c2)c([N+](=O)[O-])c2nonc12` yielded an inhibition of 16.9%.
`O=C(O)c1cccc(Nc2cc(Cl)c3nonc3c2[N+](=O)[O-])c1` showed an inhibition of 20.1%.
In the case of `CN(C)c1cc(Nc2ccc(O)cc2)c([N+](=O)[O-])c2nonc12`, the inhibition is reported as 14.7%.
`O=[N+]([O-])c1c(Nc2ccccn2)cc(Cl)c2nonc12` was tested, and the inhibition was 27.4%.
Compound `Cc1c(Nc2cc(Cl)c3nonc3c2[N+](=O)[O-])c(=O)n(-c2ccccc2)n1C` has an inhibition of 26.5%.
`O=C(O)c1cccc(Nc2ccc3nonc3c2[N+](=O)[O-])c1` was tested, and the inhibition was 10.9%.
`O=[N+]([O-])c1c(Nc2ccccc2O)cc(Cl)c2nonc12` gave an inhibition of 29.4%.
